Reference: PubChem BioAssay (NCI)
About 83,000 compounds went through this panel and 20% of them were active in at least one assay; those are over-represented in the sample as a whole.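 Method: cells in 96-well plates; compound added at one concentration; 48 h incubation; percent growth measured; values under 10 scored active.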 The source made the active and inactive calls.

Tests used:
Assay in all cases: NCI-60 one-dose screen, 48 h (100 = growth as untreated, 0 = no growth, -100 = all killed)
Details in all cases: 10 µM unless noted
T-47D breast = test system: T-47D breast
BT-549 breast = test system: BT-549 breast
MDA-MB-435 melanoma = test system: MDA-MB-435 melanoma
SW-620 colon = test system: SW-620 colon
MCF7 breast = test system: MCF7 breast
HCT-116 colon = test system: HCT-116 colon
HCC-2998 colon = test system: HCC-2998 colon
KM12 colon = test system: KM12 colon

Measured: growth

COc1cc(OC)c(C(=O)/C=C/c2cccc(C(F)(F)F)c2)c(OC)c1
active: BT-549 breast -2.51% | SW-620 colon 0.796% | HCT-116 colon 2.79%
inactive: T-47D breast 16.4% | MDA-MB-435 melanoma 16.2% | MCF7 breast 17% | HCC-2998 colon 29.1%

COc1ccccc1CNCCCN1C(=O)c2ccc3c4c(ccc(c24)C1=O)C(=O)N(CCCNCCCCNCCCCN)C3=O
inactive: BT-549 breast 102%
active: T-47D breast -1.05% | MDA-MB-435 melanoma -59.7% | SW-620 colon 2.99% | MCF7 breast -34.9% | HCT-116 colon 3.34% | HCC-2998 colon -4.93% | KM12 colon 5.46%

CCn1cc(C(=O)O)c(=O)c2cc(F)c(N3CCN(S(=O)(=O)c4c(C)cc(C)cc4C)CC3)cc21
inactive: T-47D breast 74.1% | BT-549 breast 73.7% | MDA-MB-435 melanoma 89.1% | SW-620 colon 95.1% | MCF7 breast 93.7% | HCT-116 colon 79.2% | HCC-2998 colon 82.5% | KM12 colon 87.2%

CCC(c1ccc(OC)cc1)C(CC)c1ccc(O)c(CN2CCCC2)c1 (stereo not drawn)
inactive: HCT-116 colon 35.9% | KM12 colon 27.9%
active: T-47D breast -33% | BT-549 breast 2.58% | MDA-MB-435 melanoma -31.6% | SW-620 colon 0.333% | MCF7 breast -44.4% | HCC-2998 colon -83%

COc1ccc(S(=O)(=O)NCCNc2nccc(-c3c(-c4ccccc4)nc4sccn34)n2)cc1
active: MCF7 breast 4.01% | HCT-116 colon 9.81% | KM12 colon 9.45%
inactive: T-47D breast 10.9% | BT-549 breast 34.7% | MDA-MB-435 melanoma 11.2% | SW-620 colon 36.5% | HCC-2998 colon 60.7%

COC1=CC(c2ccc[nH]2)=N/C1=C\c1[nH]c(C)c(C(=O)CCCCC(=O)Nc2ccccc2)c1C
active: SW-620 colon -87.8% | MCF7 breast -85.7% | HCT-116 colon -100% | KM12 colon -3.11%
inactive: T-47D breast 63.9% | BT-549 breast 13.9% | MDA-MB-435 melanoma 17% | HCC-2998 colon 55.6%

Cc1nc(Nc2cccnc2)sc1C(=O)/C=C/c1ccc(Cl)cc1
active: MDA-MB-435 melanoma 5.05% | SW-620 colon 6.92%
inactive: T-47D breast 24.8% | BT-549 breast 15.2% | MCF7 breast 13.2% | HCT-116 colon 26.8% | HCC-2998 colon 84.8% | KM12 colon 12.9%

CCCC(C(=O)OCC)C(C)OC(=O)OCC (stereo not drawn)
inactive: T-47D breast 86.6% | BT-549 breast 115% | MDA-MB-435 melanoma 101% | SW-620 colon 113% | MCF7 breast 101% | HCT-116 colon 103% | HCC-2998 colon 103% | KM12 colon 101%

CCCCCc1c(C)[nH]c(/C=c2\[nH]/c(=C3/C=c4ccccc4=N3)cc2OC)c1C
active: T-47D breast -6.71% | BT-549 breast -35.2% | MDA-MB-435 melanoma -53.6% | SW-620 colon -36.1% | MCF7 breast -54.5% | HCT-116 colon -97.2% | HCC-2998 colon -11.4% | KM12 colon -21.7%

COc1ccc(/C=C/C(=O)/C=C/c2cc3ccc(Cl)cc3[nH]c2=O)cc1
inactive: T-47D breast 67.3% | BT-549 breast 75.6% | MDA-MB-435 melanoma 81.5% | SW-620 colon 66.1% | MCF7 breast 25.2% | HCC-2998 colon 93.1% | KM12 colon 72.5%
active: HCT-116 colon -50.8%

CCCCC(N)(C(=O)O)C1CCCC1 (stereo not drawn)
inactive: T-47D breast 110% | BT-549 breast 103% | MDA-MB-435 melanoma 104% | SW-620 colon 105% | MCF7 breast 91.4% | HCT-116 colon 101% | HCC-2998 colon 112% | KM12 colon 113%

COc1ccc(/C(=N/O)c2cc(OC)c(OC)c(OC)c2)c(OC)c1N
inactive: T-47D breast 27.2% | BT-549 breast 36.2% | SW-620 colon 17.4% | MCF7 breast 21% | HCT-116 colon 20.6% | HCC-2998 colon 73.4% | KM12 colon 23.8%
active: MDA-MB-435 melanoma -42.3%

CCC#CC[C@H]1C/C=C2/C(=O)C=C[C@@H]2C/C=C\CCCC(=O)O1
active: BT-549 breast 0.46% | MDA-MB-435 melanoma -0.679% | SW-620 colon 0.0835% | HCT-116 colon -70.9% | HCC-2998 colon -67% | KM12 colon -48.8%
inactive: T-47D breast 24.1% | MCF7 breast 18.3%

CCc1c(C(=O)Nc2ccc3ccccc3c2)[nH]c(C)c1C(C)=O
inactive: T-47D breast 83.6% | BT-549 breast 112% | MDA-MB-435 melanoma 78.7% | SW-620 colon 99.5% | MCF7 breast 84.6% | HCT-116 colon 99.5% | HCC-2998 colon 99.1% | KM12 colon 84.7%

O=S(=O)(NCCCNc1cc(-c2cn(-c3ccccc3)nc2-c2cccc(O)c2)ccn1)c1ccc(C(F)(F)F)cc1
active: HCC-2998 colon -30.5%
inactive: T-47D breast 35.1% | BT-549 breast 42.2% | MDA-MB-435 melanoma 34.9% | SW-620 colon 27.4% | MCF7 breast 22% | HCT-116 colon 29% | KM12 colon 23.3%

CCn1cc(C(=O)O)c(=O)c2cc(F)c(N3CCN(S(=O)(=O)c4ccc(Cl)cc4Cl)CC3)cc21
inactive: MDA-MB-435 melanoma 12.8% | SW-620 colon 16.4% | MCF7 breast 89.2% | HCC-2998 colon 30.6%
active: T-47D breast 1.7% | BT-549 breast -4.59% | HCT-116 colon 6.37% | KM12 colon 9.4%

O=S(=O)(NCCCNc1nccc(-c2c(-c3ccccc3)nc3sccn23)n1)c1ccc(F)cc1
inactive: BT-549 breast 54.3% | MDA-MB-435 melanoma 16.5% | SW-620 colon 53.8% | MCF7 breast 31.6% | HCT-116 colon 25.9% | HCC-2998 colon 86.4% | KM12 colon 39.4%
active: T-47D breast 7.39%

O=C1c2ccccc2C(=O)c2c(N=Nc3sc(=O)[nH]c3S)cccc21
inactive: T-47D breast 82.4% | BT-549 breast 109% | MDA-MB-435 melanoma 100% | SW-620 colon 90% | MCF7 breast 72% | HCT-116 colon 95.7% | HCC-2998 colon 102% | KM12 colon 90.3%

Nc1c(C(=O)Nc2cccc(C(F)(F)F)c2)sc2nc3c(cc12)CCCCCC3
inactive: BT-549 breast 59.6% | MDA-MB-435 melanoma 31% | SW-620 colon 46% | MCF7 breast 20.4% | HCC-2998 colon 37.1% | KM12 colon 30.1%
active: T-47D breast -7% | HCT-116 colon -18.1%

CC1=C(C#N)C(C)(C)C(C#N)=C(C)N1
inactive: T-47D breast 96.6% | BT-549 breast 100% | MDA-MB-435 melanoma 105% | SW-620 colon 102% | MCF7 breast 96.7% | HCT-116 colon 104% | HCC-2998 colon 108% | KM12 colon 103%

COc1cc(Cn2c(SCC(=O)Nc3ccc(Cl)cc3)nc3ccccc3c2=O)cc(OC)c1OC
inactive: T-47D breast 45.2% | BT-549 breast 75.1% | MDA-MB-435 melanoma 69.8% | SW-620 colon 77.7% | MCF7 breast 77.2% | HCT-116 colon 35.6% | HCC-2998 colon 93.2% | KM12 colon 79.4%

O=C(Nc1ccc(I)cc1)c1cccc([N+](=O)[O-])c1O
inactive: MDA-MB-435 melanoma 14.2% | SW-620 colon 21.7% | HCC-2998 colon 19.9% | KM12 colon 14.1%
active: T-47D breast 9.64% | BT-549 breast 4.69% | MCF7 breast 7.91% | HCT-116 colon 8.14%

CCOC(=O)CC(C#N)(CC(=O)OCC)C(=O)OCC
inactive: T-47D breast 105% | BT-549 breast 106% | MDA-MB-435 melanoma 94.8% | SW-620 colon 108% | MCF7 breast 101% | HCT-116 colon 102% | HCC-2998 colon 109% | KM12 colon 106%

CCOC(=O)C(Cc1ccccc1)n1c(O)c(C=Nc2ccc(C(=O)OCCN(CC)CC)cc2)sc1=O (stereo not drawn)
inactive: T-47D breast 81.6% | BT-549 breast 96.3% | MDA-MB-435 melanoma 90.1% | SW-620 colon 97.6% | MCF7 breast 74.5% | HCT-116 colon 104% | HCC-2998 colon 108% | KM12 colon 83.5%

Cc1ccc(OCCn2c(C)nn(-c3ccc(Cl)cc3)c2=O)cc1
inactive: T-47D breast 104% | BT-549 breast 99.8% | MDA-MB-435 melanoma 105% | SW-620 colon 106% | MCF7 breast 98.8% | HCT-116 colon 95.5% | HCC-2998 colon 111%

COc1cc(C(=O)OCCCCCCCCCCC[P+](c2ccccc2)(c2ccccc2)c2ccccc2)ccc1O
inactive: HCC-2998 colon 19.3%
active: T-47D breast -43.1% | BT-549 breast -60.8% | MDA-MB-435 melanoma -46.7% | SW-620 colon -0.568% | MCF7 breast -40.8% | HCT-116 colon -33.6% | KM12 colon -80.6%

Nc1c(C(=O)Nc2cccc(C(F)(F)F)c2)sc2nc3c(cc12)C(O)CCC3 (stereo not drawn)
inactive: T-47D breast 17% | BT-549 breast 52.9% | SW-620 colon 33.1% | MCF7 breast 10.2% | HCT-116 colon 35.2% | HCC-2998 colon 78.8% | KM12 colon 18.1%
active: MDA-MB-435 melanoma -16.7%

COc1cc(-c2csc(NC(=O)Nc3ccc(Cl)cc3Cl)n2)cc(OC)c1OC
active: MDA-MB-435 melanoma -7.76%
inactive: T-47D breast 26.6% | BT-549 breast 38.3% | SW-620 colon 28.8% | MCF7 breast 11.8% | HCT-116 colon 19.3% | HCC-2998 colon 60.1% | KM12 colon 24.6%

CCN(CC)CCC(=O)c1cccc2ccccc12
inactive: T-47D breast 85.1% | BT-549 breast 110% | MDA-MB-435 melanoma 108% | SW-620 colon 104% | MCF7 breast 63.9% | HCT-116 colon 109% | HCC-2998 colon 97.1% | KM12 colon 103%

CCCCCCCCCCC/C=C\C[C@H](O)C/C=C1/C(=O)C=C[C@@H]1C/C=C\CCCC(=O)OC
active: T-47D breast -8.92% | BT-549 breast -14.2% | MDA-MB-435 melanoma -14.5% | SW-620 colon 3.33% | HCT-116 colon -32% | HCC-2998 colon -46.5% | KM12 colon -48.5%
inactive: MCF7 breast 10.8%
